Here are results for 15 molecules from PubChem BioAssay.

A short description of test [1]: inhibitors of TNFa-induced NFkB p65 translocation, primary screen, imaging, HUVEC, MLSMR starter and 10KST1 sets (AID 438;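 active = inhibition above 20% together with a positive visual image hit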;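 note: compound added about 3h40 before a 20 min TNFalpha stimulation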;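 for inhibition: signal is the nuclear over cytoplasmic p65 intensity ratio per well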). As to conditions: HUVEC TNFa-induced p65 nuclear translocation; cell count: measured here: nuclei count (cytotoxicity indicator), at 2.08 µM; inhibition: at 2 µM, stronger effect = higher value, 0% TNFa-plus-vehicle, 100% no-TNFa wells.
Test [2] can be described thus: inhibitors of mutant huntingtin aggregation, primary screen, imaging, exon1htt(103Q)mCFP cells, high-content imaging (AID 483;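 active = visual image review flags a hit and inhibition of aggregation exceeds 20%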;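 note: compound exposure lasted 3 days before fixation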;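 for nuclei count: percent of the per-plate median nuclei count of sample wells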). As to conditions: exon1htt(103Q)mCFP cell line, aggregate imaging, at 2 µM; inhibition of aggregation: stronger effect = higher value; nuclei count: measured here: cell count, toxicity.
Test [3] is described as follows: inhibitors of E-selectin induction by TNFa, primary screen, imaging, HUVEC, immunofluorescence, MLSMR starter and 10KST1 sets (AID 487;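 active = visually confirmed hit in the image check and inhibition above 20%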;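 for inhibition: signal is fraction of cell area covered by stained E-selectin grains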;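 for nuclei count: 100% = median nuclei count of all wells on the same plate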). As to conditions: HUVEC TNFalpha-induced E-selectin immunofluorescence imaging, at 2 µM; inhibition: stronger effect = higher value; nuclei count: measured here: cell number, toxicity.
The target in test [4] is Voltage-gated potassium channel subunit beta-2 (Rattus norvegicus) (UniProt P62483). Nature of the test: KvBeta enzyme negative modulators, primary screen, biochemical, NADPH fluorescence (AID 622;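 active = fluorescence slope higher than the sample average by over 3 SD, cut at about -0.22 in these data, passing the limit was not always enough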;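 note: slope of raw intensity against log time taken from 70 to 1610 s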). The following applies: recombinant KvBeta, 4-cyanobenzaldehyde reduction, at 10 µM, stronger effect = higher value.
Test [5] has the same target. In words: KvBeta positive modulators, primary screen, biochemical, NADPH fluorescence (AID 623;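 active = NADPH fluorescence slope more negative than the mean of all samples by about 3 SD, 99.7% confidence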;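 note: fluorescence intensity change per second fitted from 20 to 320 s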). The following applies: Recombinant KvBeta, NADPH fluorescence decrease slope, 10 min; at 10 µM; stronger effect = lower value.
Test [6] concerns the target Alpha-2C adrenergic receptor (Homo sapiens) (UniProt P18825). In words: modulators of alpha2C/GIRK thallium flux, primary screen, cell-based, HEK293 alpha2C/GIRK1/2 (AID 624;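 active = fluorescence slope after compound addition differing from the mean of all screened samples at 99.7% confidence, in either direction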;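 note: slope of fluorescence ratio to pre-addition baseline per second over 15 to 24 s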). As to conditions: thallium flux BTC fluorescence, at 10 µM, actives lie on both sides.
Test [7] is described as follows: inhibitors of Sendai virus-induced IRF3 signaling, primary screen, TLR/RLR signaling modifier project, cell-based, Sendai virus stimulus, luciferase, 10K MLSCN set (AID 602276).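 Note: firefly luciferase from ISG56 promoter only with Renilla not read in this screen; 0% = Sendai virus plus DMSO and 100% = medium plus DMSO without virus.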 The following applies: HEK293 RL24 IRF3 luciferase reporter, at 10 µM, stronger effect = higher value. (In a reporter assay the amount or activity of a reporter protein is the signal.)
A short description of test [8]: inhibitors of poly I:C-induced TLR3 signaling, primary screen, cell-based, poly I:C stimulus, luciferase, 10K MLSCN set (AID 602277;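 active = inhibition of the reporter signal at or above 50%; inactive = inhibition below 50%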). As to conditions: HEK293-TLR3 RL24 IRF3 luciferase reporter, at 10 µM, stronger effect = higher value.

Structures are written as SMILES. The source made the active and inactive calls.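 Rule for the calls, unless noted: active = inhibition at or above 50% at 10 µM; inactive = inhibition below 50%.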

Sequence of Voltage-gated potassium channel subunit beta-2 (Rattus norvegicus) (P62483 whole entry, looked up): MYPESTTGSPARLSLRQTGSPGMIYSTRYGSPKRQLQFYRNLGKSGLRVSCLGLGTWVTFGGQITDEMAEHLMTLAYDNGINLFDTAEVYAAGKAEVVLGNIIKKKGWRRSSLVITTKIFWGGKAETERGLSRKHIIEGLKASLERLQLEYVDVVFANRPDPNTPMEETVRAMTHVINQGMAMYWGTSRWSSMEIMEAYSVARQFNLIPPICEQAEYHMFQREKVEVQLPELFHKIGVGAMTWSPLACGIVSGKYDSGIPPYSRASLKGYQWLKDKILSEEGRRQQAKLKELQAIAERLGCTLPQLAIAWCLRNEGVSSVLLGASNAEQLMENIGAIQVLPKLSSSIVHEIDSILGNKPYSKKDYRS
Sequence of Alpha-2C adrenergic receptor (Homo sapiens) (P18825 whole entry, looked up): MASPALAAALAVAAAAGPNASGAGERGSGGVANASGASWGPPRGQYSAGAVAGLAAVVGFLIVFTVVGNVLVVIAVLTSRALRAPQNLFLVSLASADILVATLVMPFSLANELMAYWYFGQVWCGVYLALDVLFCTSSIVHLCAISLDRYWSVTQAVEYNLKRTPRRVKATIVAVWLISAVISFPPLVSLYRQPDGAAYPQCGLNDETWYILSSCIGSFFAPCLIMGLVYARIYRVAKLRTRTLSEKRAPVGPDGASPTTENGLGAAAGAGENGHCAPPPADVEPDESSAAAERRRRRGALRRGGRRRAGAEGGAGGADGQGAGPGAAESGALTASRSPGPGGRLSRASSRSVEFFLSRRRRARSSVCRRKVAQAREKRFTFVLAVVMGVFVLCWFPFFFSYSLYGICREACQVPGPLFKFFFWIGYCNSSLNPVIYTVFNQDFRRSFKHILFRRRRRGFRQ

In the case of `COc1cccc(NC(=O)CSc2nnnn2C(C)C)c1`, the cell count in test [1] is 738. Besides, the inhibition – broadly, the drop in the measured response relative to a control, in per cent – is 6.1% (inactive) in test [1], -4.8% (inactive) in test [3], 0.303% (inactive) in test [7] and -4.86% (inactive) in test [8]. In test [2], the inhibition of aggregation is -20.3% (inactive). Also, the nuclei count worked out at 109% in test [2] and 123% in test [3]. Moreover, in test [4], the fluorescence slope is -0.538 (inactive). In addition, the NADPH fluorescence slope in test [5] was -9e-05 (inactive). Moreover, the slope in test [6] is 0.00723 (inactive).

On to `COc1cccc(NC(=O)c2nnn(Cc3ccc(Br)cc3F)c2N)c1`, for which, in test [1], the cell count is 674. Moreover, the inhibition in test [1] was -2.8% (inactive); in test [3], -61.5% (inactive); in test [7], 16.4% (inactive); in test [8], 9.8% (inactive). Moreover, in test [2], the inhibition of aggregation is 28.1% (inactive). Further, the nuclei count worked out at 109% in test [2] and 108% in test [3]. The fluorescence slope in test [4] is -0.484 (inactive). In test [5], the NADPH fluorescence slope was -4e-05 (inactive). For the same molecule, the slope in test [6] is 0.00669 (inactive).

With `CC(C)(C)c1ccc(OCC(=O)O)cc1`, the cell count in test [1] is 567. Also, the inhibition is 3.1% (inactive) in test [1], -36% (inactive) in test [3], 7.32% (inactive) in test [7] and 11.4% (inactive) in test [8]. In test [2], the inhibition of aggregation is 11.7% (inactive). Besides, the results for the nuclei count in test [2] and in test [3] were 98% and 96.2%, respectively. For the same molecule, the fluorescence slope in test [4] is -0.599 (inactive). In addition, the NADPH fluorescence slope in test [5] was -3.9e-05 (inactive). The slope in test [6] is 0.00377 (inactive).

`COc1ccc(C2C(C(C)=O)=C(O)C(=O)N2C)c(OC)c1` (stereo not given): the cell count in test [1] worked out at 464. Also, the inhibition in test [1] is 3.8% (inactive); in test [3], -48.3% (inactive); in test [7], 5.02% (inactive); in test [8], 32% (inactive). Also, in test [2], the inhibition of aggregation was -2.5% (inactive). For the same molecule, the results for the nuclei count in test [2] and in test [3] were 116% and 136%, respectively. The fluorescence slope in test [4] is -0.461 (inactive). Moreover, the NADPH fluorescence slope in test [5] is -1.6e-05 (inactive). Also, the slope in test [6] was 0.00277 (inactive).

For `CCOc1ccccc1Nc1nnc(SCC(=O)N2CCCC2)s1`, the cell count in test [1] was found to be 655. In addition, the inhibition in test [1] is 1% (inactive); in test [3], -65.3% (inactive); in test [7] it was 4.86% (inactive); in test [8], 12.3% (inactive). Also, the inhibition of aggregation in test [2] is 12.1% (inactive). The nuclei count in test [2] turned out to be 106%; in test [3], 100%. Besides, in test [4], the fluorescence slope was -0.609 (inactive). In addition, the NADPH fluorescence slope in test [5] was 1.4e-05 (inactive). Moreover, in test [6], the slope is 0.00607 (inactive).

As to `O=c1[nH]c(Nc2ccccc2)cc2ccccc12`, the cell count in test [1] worked out at 526. Besides, the inhibition in test [1] was -14.6% (inactive); in test [3] it was -33.7% (inactive); in test [7], 7.19% (inactive); in test [8], 7.53% (inactive). Besides, in test [2], the inhibition of aggregation was -7.1% (inactive). Also, the results for the nuclei count in test [2] and in test [3] were 101% and 96.7%, respectively. Also, in test [4], the fluorescence slope is -0.132 (inactive). Besides, the NADPH fluorescence slope in test [5] was 1.3e-05 (inactive). In addition, the slope in test [6] is 0.00342 (inactive).

`COCCOC(=O)C1=C(N)OC2=C(C(=O)CC(C)(C)C2)C1c1cccnc1` (stereo not given): in test [1], the cell count worked out at 662. The inhibition in test [1] is 4.8% (inactive); in test [3] it was 22.6% (inactive); in test [7] it was -8.98% (inactive); in test [8] it was 19% (inactive). Moreover, in test [2], the inhibition of aggregation is 9.7% (inactive). Further, the nuclei count is 139% in test [2] and 112% in test [3]. Further, the fluorescence slope in test [4] is -0.452 (inactive). In test [5], the NADPH fluorescence slope is -4.3e-05 (inactive). Also, the slope in test [6] was 0.00687 (inactive).

On to `Cc1ccccc1OCc1nnc(SCC(=O)NCc2ccccc2)n1C`, for which the cell count in test [1] came to 409. Also, the inhibition is 3.9% (inactive) in test [1], -22.7% (inactive) in test [3], 12% (inactive) in test [7] and 23.6% (inactive) in test [8]. Further, in test [2], the inhibition of aggregation was -6.5% (inactive). In addition, the nuclei count was 106% in test [2] and 120% in test [3]. For the same molecule, in test [4], the fluorescence slope was -0.521 (inactive). Also, the NADPH fluorescence slope in test [5] was 5.8e-06 (inactive). Further, in test [6], the slope was 0.00575 (inactive).

As to `Nc1scc(-c2ccncc2)c1Cl`, the cell count in test [1] came out at 349. The inhibition was -0.2% (inactive) in test [1], -2.4% (inactive) in test [3], -19.6% (inactive) in test [7] and -65.9% (inactive) in test [8]. In addition, the inhibition of aggregation in test [2] was 23% (inactive). The nuclei count in test [2] was 94.4%; in test [3], 107%. Further, the fluorescence slope in test [4] is -0.386 (inactive). In test [5], the NADPH fluorescence slope was 1.9e-05 (inactive). Besides, the slope in test [6] was 0.00535 (inactive).

`COC(=O)C1=C(N)Oc2cc(C)n(Cc3ccncc3)c(=O)c2C1c1cccnc1` (stereo not given): in test [1], the cell count is 594. Moreover, the inhibition in test [1] is -13.5% (inactive); in test [3], 10.9% (inactive); in test [7], 12.8% (inactive); in test [8], 14.1% (inactive). For the same molecule, the inhibition of aggregation in test [2] was 0% (inactive). For the same molecule, the nuclei count in test [2] worked out at 87.4%; in test [3], 104%. Moreover, in test [4], the fluorescence slope was -0.479 (inactive). The NADPH fluorescence slope in test [5] is -7e-05 (inactive). For the same molecule, in test [6], the slope was 0.00483 (inactive).

Consider `Cc1c(C(=O)Nc2nnc(C(F)(F)F)s2)oc2ccccc12`, for which the cell count in test [1] was 778. Besides, the inhibition in test [1] was -8.8% (inactive); in test [3], -57.7% (inactive); in test [7], -13.9% (inactive); in test [8] it was -95.9% (inactive). Besides, the inhibition of aggregation in test [2] was -7.7% (inactive). For the same molecule, the nuclei count in test [2] was found to be 121%; in test [3], 108%. Also, the fluorescence slope in test [4] was -0.419 (inactive). Also, the NADPH fluorescence slope in test [5] is 2.3e-05 (inactive). The slope in test [6] was 0.00814 (inactive).

As for `Cc1nc2ccccc2n1CCC(=O)Nc1cccc(F)c1`, in test [1], the cell count was found to be 606. The inhibition was -4.8% (inactive) in test [1], -23.9% (inactive) in test [3], 16.2% (inactive) in test [7] and 4.83% (inactive) in test [8]. Also, the inhibition of aggregation in test [2] is 0.2% (inactive). The nuclei count in test [2] turned out to be 100%; in test [3] it was 110%. The fluorescence slope in test [4] was -0.303 (inactive). Further, the NADPH fluorescence slope in test [5] was 9.1e-07 (inactive). For the same molecule, the slope in test [6] is 0.00551 (inactive).

Take `COc1ccc(C(=O)CN2C(=O)NC3(CCCc4ccccc43)C2=O)cc1OC` (stereo not given): the cell count in test [1] was 412. The inhibition in test [1] is -9% (inactive); in test [3] it was 35.3% (inactive); in test [7], 15.1% (inactive); in test [8], 13.4% (inactive). Further, the inhibition of aggregation in test [2] is 2.7% (inactive). The nuclei count in test [2] is 94.1%; in test [3], 87.2%. The fluorescence slope in test [4] was -0.51 (inactive). Moreover, the NADPH fluorescence slope in test [5] is -2.4e-05 (inactive). In test [6], the slope is 0.00564 (inactive).

`COc1ccc(C(=O)c2coc3ccc(O)c(CN4CCCCC4)c23)cc1`: in test [1], the cell count is 828. Further, the inhibition in test [1] was -6.8% (inactive); in test [3], -25.2% (inactive); in test [7], -9.24% (inactive); in test [8], -15.8% (inactive). In addition, the inhibition of aggregation in test [2] is -9.1% (inactive). Besides, the nuclei count in test [2] is 108%; in test [3], 112%. The fluorescence slope in test [4] was -0.597 (inactive). In addition, in test [5], the NADPH fluorescence slope was -1.2e-05 (inactive). For the same molecule, the slope in test [6] is 0.00458 (inactive).

For `COc1ccc(C)cc1NC(=O)c1nnn(Cc2cccc(F)c2)c1N`, the cell count in test [1] was 610. For the same molecule, the inhibition was -0.2% (inactive) in test [1], -31.3% (inactive) in test [3], 40.9% (inactive) in test [7] and 1.2% (inactive) in test [8]. Moreover, the inhibition of aggregation in test [2] is 6.4% (inactive). Further, the nuclei count came to 100% in test [2] and 127% in test [3]. Besides, the fluorescence slope in test [4] was -0.513 (inactive). The NADPH fluorescence slope in test [5] was -2.7e-05 (inactive). The slope in test [6] was 0.00668 (inactive).
